# Reference: the supplement of paper PMC6555819
# Experiments:
# Test in all cases: PBM binding z-score (relative to random genomic background probes); higher = stronger binding; sequences stand for … in GC…GCGATTGACAGCGTAGAATGAAGG
# [1] = tested on: FXR:RXRa (NR concentration 270 nM, RXRa partner concentration 90 nM)
# Summary of the method: (§1)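 Binding buffer was PBS pH 7.4 with 2% milk, 0.02% Triton X-100, 1 mM DTT, 0.2 mg/mL BSA and 0.4 mg/ml salmon testes DNA. In it, ligand-free nuclear receptor dimers were incubated 1 h on custom Agilent 4×180K protein-binding microarrays carrying double-stranded probes. Antibodies against each partner (one per run) detected binding, and z-scores were calculated against random background probes after regression normalization of scanned fluorescence.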
# [2] = tested on: LXRa:RXRa (NR concentration 270 nM, RXRa partner concentration 90 nM)
# Summary of the method: as §1
# [3] = tested on: LXRa homodimer (NR concentration 270 nM)
# Summary of the method: as §1
# [4] = tested on: LXRb:RXRa (NR concentration 270 nM, RXRa partner concentration 90 nM)
# Summary of the method: as §1
# [5] = tested on: LXRb homodimer (NR concentration 270 nM)
# Summary of the method: as §1
# [6] = tested on: PPARa:RXRa (NR concentration 270 nM, RXRa partner concentration 90 nM)
# Summary of the method: as §1
# [7] = tested on: PPARg:RXRa (NR concentration 180 nM, RXRa partner concentration 90 nM)
# Summary of the method: as §1
# [8] = tested on: PPARg:RXRa 270nM:90nM, anti-RXR (NR concentration 270 nM, RXRa partner concentration 90 nM)
# Summary of the method: as §1
# [9] = tested on: PPARg:RXRa 30nM:10nM, anti-RXR (NR concentration 30 nM, RXRa partner concentration 10 nM)
# Summary of the method: as §1
# [10] = tested on: PPARg:RXRa 90nM:30nM, anti-RXR (NR concentration 90 nM, RXRa partner concentration 30 nM)
# Summary of the method: as §1
# [11] = tested on: PPARg:RXRa DBDmut IVT, anti-RXR (DBD mutation: RXRa K156A/R161A, NR concentration 270 nM, RXRa partner concentration 90 nM)
# Summary of the method: as §1
# [12] = tested on: PPARg:RXRa IVT, anti-PPARg (NR concentration 270 nM, RXRa partner concentration 90 nM)
# Summary of the method: as §1
# [13] = tested on: PPARg DBDmut:RXRa IVT, anti-PPARg (DBD mutation: PPARg1 K132A/R137A, NR concentration 270 nM, RXRa partner concentration 90 nM)
# Summary of the method: as §1
# [14] = tested on: PPARg DBDmut IVT, anti-PPARg (DBD mutation: PPARg1 K132A/R137A, NR concentration 270 nM)
# Summary of the method: as §1
# [15] = tested on: PPARg homodimer (NR concentration 180 nM)
# Summary of the method: as §1
# [16] = tested on: PXR:RXRa (NR concentration 270 nM, RXRa partner concentration 90 nM)
# Summary of the method: as §1
# [17] = tested on: PXR homodimer (NR concentration 270 nM)
# Summary of the method: as §1
# [18] = tested on: RARa:RXR (NR concentration 270 nM, RXRa partner concentration 90 nM)
# Summary of the method: as §1
# [19] = tested on: RARa homodimer (NR concentration 270 nM)
# Summary of the method: as §1
# [20] = tested on: RARb:RXRa (NR concentration 270 nM, RXRa partner concentration 90 nM)
# Summary of the method: as §1
Sequence,PBM binding z-score [1],PBM binding z-score [2],PBM binding z-score [3],PBM binding z-score [4],PBM binding z-score [5],PBM binding z-score [6],PBM binding z-score [7],PBM binding z-score [8],PBM binding z-score [9],PBM binding z-score [10],PBM binding z-score [11],PBM binding z-score [12],PBM binding z-score [13],PBM binding z-score [14],PBM binding z-score [15],PBM binding z-score [16],PBM binding z-score [17],PBM binding z-score [18],PBM binding z-score [19],PBM binding z-score [20]
GCGACTGGGGCATCAGCAGCTTACCATAACTTAA,-0.818,-0.694,-0.417,-0.0189,-1.2,0.137,0.465,0.329,-0.116,-0.198,4.14,2.77,-0.78,-0.628,-0.268,-0.462,-0.432,-0.454,-0.449,0.116
ACTTACGGGTCAACTAGGTTATAGCACGCGTATA,6.74,4.89,0.702,4.49,0.758,5.8,6.09,5.5,2.25,4.51,3.88,4.98,1.29,1.61,2.6,4.26,0.766,4.91,1.54,4.36
ACTAGTTGGTCAGCTGAGGTCACACATAATTCGG,3.42,3.14,2.03,3.37,1.17,3.6,1.8,2.34,0.875,1.62,1.85,2.53,0.818,1.05,2.38,5.42,1.87,4.34,1.21,3.51
TGTCAAGGTTCAAAGGTAACGTAAGTATCCACAC,6.06,5.12,1.39,3.74,0.581,5,6.29,6.26,3.14,5.92,-0.0297,3.17,0.246,0.633,3.16,4.14,0.595,5.82,0.446,3.32
ACTAGTTGGTCAGCTGAGGCCACACACAATTCGG,0.531,-0.313,-0.2,-0.129,-0.143,-0.0104,0.761,-0.157,-0.382,-0.207,0.674,0.964,0.862,0.728,0.0249,1.11,-0.242,1,-0.472,1.13
ACTAGTCGGTCAGCTGAGGTCACACACAATTCGG,5.04,4.68,4.97,3.86,1.32,4.15,2.51,2.99,0.573,2,3.9,3.98,0.395,0.525,3.35,5.95,2.63,4.69,2.2,4.16
ATCTCTAGGTAAAAGTGCAGTGAATCCCGAGGAT,0.179,-0.141,-0.393,0.0767,0.339,2.81,4.31,5.78,3.66,6.27,2.08,2.5,0.765,0.971,0.819,0.0221,0.246,-0.0111,0.256,0.518
